# Assay outcomes: PubChem, National Center for Advancing Translational Sciences (NCATS)
# Pf growth 48h = P. falciparum growth inhibition at 48 hours (one generation). P. falciparum luciferase growth in erythrocytes, 48 h. Potency, µM (top dose mostly 28.7 µM), without a hit: at the top dose activity change, negative = inhibition, usual class: inhibitors. hit rate 5.9% among 310,000. AID 504832; further: potency means the concentration at half of the fitted maximal effect
#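 Firefly luciferase activity from engineered P. falciparum reports growth; inhibitors lower the luminescent signal. Cultures contained 2% hematocrit erythrocytes at 0.1% final parasitemia.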
# MARV entry inh = Marburg virus entry inhibition; hit rate 1.8% among 300,000; Marburg virus pseudotyped entry inhibition, cell reporter; Potency, µM (series often up to 37.8 µM), without a hit: top-dose activity change, negative = inhibition, actives largely listed as inhibitors; AID 540276; calls by dose curve; tested in HEK293 cells; further: potency means the concentration at half of the fitted maximal effect
# HCV inhibitor = HCV inhibition; Huh7.5.1 HCVcc-Cre infection, luciferase reporter, 44 h; Potency, µM (doses to about 41.8 µM), for the others: top-dose activity change, negative = inhibition, hits mostly inhibitors; hit rate 3.4% among 340,000; AID 651820; further: potency means the concentration at half of the fitted maximal effect
#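 Reporter virus HCVcc-Cre (~0.5 moi) infects cells exposed to compound; seeding density 1,000 cells/well with 4 h settling beforehand. Luminescence, 15 sec read, taken 44 h post-infection following a 15 min RT substrate incubation.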
# Lassa entry inh = inhibitors of Lassa virus binding or cell entry; Potency, µM (series often up to 37.9 µM), without a hit: at the top dose activity change, negative = inhibition, hits mostly inhibitors; AID 540256; Lassa virus pseudotype entry inhibition, cell reporter; hit rate 1.2% among 300,000; calls by dose curve; tested in HEK293 cells; further: potency means the concentration at half of the fitted maximal effect; nearly all actives have a fitted effect of over 50% in size
# Pf growth 96h = inhibits malaria parasite growth, 96 h. P. falciparum luciferase reporter growth, 96 h. hit rate 6.9% among 320,000. Potency, µM (doses to about 28.7 µM), without a hit: top-dose activity change, negative = inhibition, usual class: inhibitors; further: potency means the concentration at half of the fitted maximal effect
#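 Luminescence readout: decreased luciferase signal marks inhibited growth of reporter-expressing P. falciparum in infected red cells (2% hematocrit, 0.05% parasitemia final), exposed to compound two generations (96 h, 37 C, 5% CO2).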
# HCMV antiviral = human cytomegalovirus inhibition; HFF cells, HCMV-luciferase reporter, 72 h; stronger effect = lower value; activity change, negative = inhibition, % at 57.5 µM; hit rate 4.5% among 410,000; AID 1259415; in the data active means activity change below about -60%; inconclusive means no clear call, values can overlap the other calls; inactive means above about -39%
#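 After 16 h attachment at 37C, HFF cells received test compound and HCMV-luciferase (1 PFU/cell); reporter luminescence read 72 h later, data normalized against buffer-only and known inhibitor Salinomycin.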
# The depositor's hits bear a star; ? = inconclusive; · = not tested or not shown; ! = not active in a repeat; [ ] = dose if it differs, or a comment. Hits are enriched below; roughly 14% of the tested compounds scored in any of these assays. Unless noted, the call rests on the fitted dose curve; in most records, active means well fitted inhibition curve with a large enough effect; inconclusive means small, poorly fitted or top-dose-only effect, or another doubt; inactive means no such curve, though single readings can be large or run the other way. On the % scale 0 is the no-effect control and ±100 the full control effect.
SMILES,Pf growth 48h,MARV entry inh,HCV inhibitor,Lassa entry inh,Pf growth 96h,HCMV antiviral
O=C(Nc1ccccc1Br)C1CCN(S(=O)(=O)c2cccs2)CC1,·,?,4%,3%,·,-75*
Cc1nn(-c2ccccc2)c(Cl)c1/C=C1\SC(=S)N(C)C1=O,1%,2%,0%,-16%,?,23
CC(C)c1ccc(NC(=S)NCc2ccc3c(c2)OCO3)cc1,-17%,-27%[46.1 µM],-17%,21%[46.1 µM],-30%,14
Cc1ccc(S(=O)(=O)Cc2ccc(C(=O)N3CCN(c4cccc(C)c4C)CC3)o2)cc1,-2%,·,?,?,3.7µM*,-35
COc1cc(CCCN2C(=S)NC[C@@H]2c2ccccc2)cc(OC)c1OC,?,·,?,·,?,-99*
CC1CCCC(NC(=O)CCS(=O)(=O)c2ccc3c(c2)NC(=O)CS3)C1C (stereo not drawn),-10%,·,1%,·,13µM*,-24
Cc1ccc(C(=O)CCC(=O)Nc2ccccc2C)c(C)c1,62%,15%[46.1 µM],2%,10%[46.1 µM],131%,7
CCCCn1c(CN2CCN(c3cccc(Cl)c3)CC2)nc2c1c(=O)n(C)c(=O)n2C,-29%,?,?,-1%,14%,-89*
COc1ccc(-c2cn3cc(C)ccc3n2)cc1Br,159%,14µM*,?,?,-6%,194
CCOC(=O)N1CC(C)N(CC(O)CN2CCOCC2)CC1C (stereo not drawn),·,4%[46.1 µM],4%,7%[46.1 µM],·,-88*
COc1cccc2sc(Nc3nnc(-c4cccs4)o3)nc12,?,?,?,?,144%,-86*
CN(C)C1C(=O)C(C(N)=O)=C(O)C2(O)C(=O)C3=C(O)c4c(O)cccc4C(C)(O)C3CC12 (stereo not drawn),?,·,20%,·,0.93µM*,·
Cc1ccc(C)c(S(=O)(=O)c2nnn3c2nc(NC(C)C)c2sccc23)c1,·,·,·,-23%[46.1 µM],·,-70*
COc1ccc(/C=C(/NC(=O)c2ccccc2Cl)C(=O)O)cc1,5%,·,11%,·,24%,-13
C[C@H]1[C@@H](NC(=O)Nc2ccc(F)cc2)CC[C@@]23CCCN2C(=O)CCC[C@@H]13,·,·,·,·,·,11
COc1cc(CCCN2C(N)=NC[C@@H]2Cc2ccccc2)cc(OC)c1OC,9.3µM*,·,7%,·,9.3µM*,-16
CCOC(=O)Cn1nc(-c2ccccc2)c2cnc3ccc(OCC)cc3c21,·,2%[46.1 µM],·,1%[46.1 µM],·,4
COC(=O)c1ccc(NC(=O)CSc2n[nH]c(CC(C)C)n2)cc1,·,14%[46.1 µM],·,?,·,10
c1ccc(-c2nnc(-c3ccccn3)nc2NC2CCCCC2)cc1,0.93µM*,3.5µM*,1.6µM*,5µM*,·,-100*
O=C(O)COc1ccc(Br)cc1CP(=O)(c1ccccc1)c1ccccc1,?,-9%[46.1 µM],-6%,27%,?,16
Cn1c(C(=O)N2CCN(c3ncccn3)CC2)cc2c(=O)n(C)c3ccccc3c21,·,0%,-6%,·,10µM*,-23
COc1ccc(Cn2c(CCC(=O)Nc3cc(OC)c(OC)c(OC)c3)nc3cccnc32)cc1,·,0%[46.1 µM],·,-28%[46.1 µM],·,-27
CCC(C)C(=O)N[C@@H](c1ccccc1)[C@@H](O)C(=O)O[C@H]1C[C@@]2(O)[C@@H](OC(=O)c3ccccc3)C3[C@](C)(C(=O)[C@H](OC(C)=O)C(=C1C)C2(C)C)[C@@H](O)C[C@H]1OC[C@@]31OC(C)=O (stereo partly drawn),0.47µM*,·,?,·,0.23µM*,21
CCOC(=O)C1CCCN(C(=O)c2cn(C)c3ccc(S(=O)(=O)N(C)C)cc3c2=O)C1 (stereo not drawn),·,·,15%,·,0.93µM*,1
O=S1(=O)N[C@H](Cc2ccccc2)COc2cc(Br)ccc21,·,·,·,?,·,-17
SMILES,Pf growth 48h,MARV entry inh,HCV inhibitor,Lassa entry inh,Pf growth 96h,HCMV antiviral
COc1ccc(C2=C3C(=O)OCC3Cc3ncn(Cc4ccccc4)c32)cc1 (stereo not drawn),-26%,·,5%,·,?,-76*
NNC(=O)c1[nH]c2ccccc2c1-c1ccccc1,?,·,-4%,·,?,-95*
COc1cc(OC)c(Nc2ncnc3onc(-c4cccc(Cl)c4)c23)cc1Cl,·,3%[46.1 µM],·,16%[46.1 µM],·,-6
CCOC(=O)C1=C(C)NC(C)=C(C(=O)OCC)C1/C=C/c1ccccc1OC,9.3µM*,?,?,-21%,?,31
O=C(CN1C2=NCCCN2c2ccccc21)c1ccc(Cl)cc1Cl,0.37µM*,?,?,?,-9%,-14
Cc1oc2c(cc(NS(=O)(=O)c3ccc(Cl)cc3)c3ccccc32)c1C(=O)OCc1ccccc1,·,0%[46.1 µM],·,15%[46.1 µM],·,28
C[C@@H]1CN(C2CCN(C(=O)COc3ccccc3)CC2)C[C@H](C)O1,·,7%,·,·,·,·
CC(C)c1ccc(NC(=O)C2(C)Cc3c(-c4cccc(C(N)=O)c4)ccnc3O2)cc1 (stereo not drawn),·,·,·,·,·,18
C#CCn1cc(CNC[C@H]2O[C@@H](n3cnc4c(=O)[nH]c(N)nc43)[C@H](O)[C@@H]2O)c2ccccc21,·,·,·,·,·,0
CCOc1cc(/C=N/NC(=O)c2ccccc2OCc2ccc(F)cc2)ccc1O,8.3µM*,·,?,·,?,-82*
COc1ccc(-c2cc(C(=O)N3CCc4ccccc4C3)no2)cc1,12%,·,-19%,·,?,-32
COc1ccccc1Nc1c([N+](=O)[O-])cc(C)cc1[N+](=O)[O-],4%,·,1%,·,10µM*,?
Fc1ccc(Cn2nnnc2C(c2ccc(F)cc2)N2CC=C(c3ccc(F)cc3)CC2)cc1 (stereo not drawn),-25%,-7%[46.1 µM],15%,-20%,13µM*,-24
CN1CCN(CC(=O)Nc2ccccc2C(F)(F)F)CC1,5%,·,8%,·,?,29
COc1ccc(CN2CCCN(CC(=O)Nc3cc(C)ccc3C)S2(=O)=O)cc1,·,·,·,0%[46.1 µM],·,-26
O=C(N/N=C/c1ccc(O)cc1)c1[nH]c2ccc(Br)cc2c1-c1ccccc1,7%,?,3%,?,?,-94*
C=CCOC(=O)C1=C[C@@H](c2csc3ccccc23)C[C@@H](OCc2ccc(CO)cc2)O1,?,·,?,·,13µM*,-7
